{
  "source": "paper PMC5540273",
  "about": "(PLoS ONE, 2017);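 further: KINOMEscan kinase panel screen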",
  "data": [
    {"test_system": "T1, FAK", "T1 construct": "gene PTK2", "settings": "concentration: 1 μM, replicates: in singlicate; n = 1", "units": {"%Inh": "%"}, "values": [
      {"compound": "NS(=O)(=O)c1cccc(-c2ccc3ncc(N4CCOCC4)nc3c2)c1", "note": "[GSK1535721]", "%Inh": 0},
      {"compound": "COc1ccc(CNC(=O)NC2CCN(c3ccnc(Nc4ccc(OC)cc4)n3)C2)cc1", "note": "(centres unmarked) [GSK1379727]", "%Inh": 0},
      {"compound": "Cc1nnc(-c2ccc(C)c(-c3ccc(C(=O)Nc4ccc(NS(C)(=O)=O)cc4)cc3)c2)o1", "note": "[GW702865]", "%Inh": 0},
      {"compound": "Cc1nnc(-c2ccc3occ(-c4ccc(C(C)O)cc4)c3c2)o1", "note": "(centres unmarked)", "%Inh": 0},
      {"compound": "[2H]C([2H])(c1cccc(C(F)(F)F)c1C)n1ccn2c(=O)nc(N3CCOCC3)cc12", "note": "[GSK2336394]", "%Inh": 0},
      {"compound": "NCC(NC(=O)c1cc(-c2cn[nH]c2)c(-c2ccnc3[nH]ccc23)s1)c1ccccc1.O=C(O)C(F)(F)F.O=C(O)C(F)(F)F", "note": "(centres unmarked) [GSK1325775]", "%Inh": 57},
      {"compound": "O=C(NCCNc1ccnc(Nc2ccc(F)cc2)n1)Nc1ccccc1F", "note": "[GSK1379880]", "%Inh": 0},
      {"compound": "COc1ccc(S(=O)(=O)NC2CCN(c3cc(C)nc(Nc4cccc(C#N)c4)n3)CC2)cc1.O=C(O)C(F)(F)F", "note": "[GSK1653539]", "%Inh": 0},
      {"compound": "O=C1NC(=O)C(N2CCc3ccccc32)=C1c1cccc(Cl)c1", "note": "[SB-408010]", "%Inh": 0},
      {"compound": "O=c1cc(N2CCOCC2)nc2n(Cc3cccc(Cl)c3Cl)c(C3CC3)nn12", "note": "[GSK2358994]", "%Inh": 0},
      {"compound": "O=c1cc(N2CCOCC2)nc2n(Cc3cccc(F)c3)ccn12", "note": "[GSK2297430]", "%Inh": 0},
      {"compound": "Cl.Cl.Cl.Fc1ccc(-c2ncn(C3CCNCC3)c2-c2ccnc(Nc3ccccc3)n2)cc1", "note": "[SB-238039]", "%Inh": 0},
      {"compound": "CSc1ccc(-c2cc3ncnc(SCC(=O)O)c3s2)cc1", "%Inh": 0},
      {"compound": "O=C(c1ccc(-c2cc(-c3c[nH]nc3-c3ccccn3)ccn2)cc1)N1CCOCC1", "note": "[GW812171]", "%Inh": 0},
      {"compound": "COc1ccc(Nc2nccc(N3CCC(NC(=O)Nc4cc(C)ccc4C)C3)n2)cc1", "note": "(centres unmarked) [GSK1379741]", "%Inh": 0},
      {"compound": "Fc1ccc(-c2nn3c(OCC(F)(F)F)cccc3c2-c2ccncc2)cc1", "note": "[GW514784]", "%Inh": 0},
      {"compound": "N#Cc1ccc(-c2cc(-c3c[nH]nc3-c3ccccn3)ccn2)cc1", "note": "[GW693028]", "%Inh": 0},
      {"compound": "COc1cc2ncn(-c3cc(OCc4sccc4Cl)c(C(N)=O)s3)c2cc1OC", "note": "[GSK448459]", "%Inh": 0},
      {"compound": "NS(=O)(=O)CCc1cccc(Nc2nccc(-c3c(-c4cccc(NC(=O)c5c(F)cccc5F)c4)nn4ccccc34)n2)c1", "note": "[GSK336735]", "%Inh": 4},
      {"compound": "O=C(Nc1n[nH]c2cc(-c3cccc(F)c3)ccc12)C1CC1", "note": "[SB-735464]", "%Inh": 3}
    ]}
  ]
}
